In the library only some 8.7% were active in any assay of this set; here they are far more common.
Sfp inh: qHTS Assay for Inhibitors of Bacillus subtilis Sfp phosphopantetheinyl transferase (PPTase) | 4'-phosphopantetheinyl transferase ffp (Bacillus subtilis), Q9F4F7 | Biochemical Sfp PPTase activity, qHTS | Potency, µM, inactives show largest response in the series, negative = inhibition, actives largely listed as inhibitors | actives 3.5% (n = 310,000);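 note: the enzyme is Sfp with the accession as filed and its product quenches rhodamine fluorescence; 0% = enzyme reaction without inhibitor and -100% = no enzyme wells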
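Reaction rates are the 30-min fluorescence difference (ex 525, em 598 nm) in wells containing 15 nM Sfp, 5 uM rhodamine-CoA and 12.5 uM BHQ-2-YbbR at pH 7.6 with 10 mM MgCl2.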
ALOX12 inh: Primary qHTS assay for inhibitors of human arachidonate 12S-lipoxygenase (ALOX12): Round 2 | actives 1.1% (n = 580,000) | Potency, µM (doses to about 108 µM), for the others: top-dose activity change, negative = inhibition, hits mostly inhibitors | AID 1671190, 2021 | purified 12hLO, xylenol orange hydroperoxide absorbance; note: % is set by controls: 0 for no effect and ±100 for the full control effect
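Purified human 12hLO at 150 nM in 25 mM Hepes, 0.01% Triton X-100, pH 7.0, preincubated 15 min at room temperature with compound. Reaction started with 40 uM arachidonic acid, 30 min at room temperature. Hydroperoxide measured by Fe-xylenol orange, 573/405 nm absorbance ratio.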
BAZ2B inh: qHTS Assay for Inhibitors of BAZ2B. AlphaScreen BAZ2B-H3K14Ac peptide displacement. Potency, µM (series often up to 114 µM), for inactives: top-dose activity change, negative = inhibition, hits mostly inhibitors. AID 504333, 2011. actives 4.4% (n = 360,000); note: % is set by controls: 0 for no effect and ±100 for the full control effect; nearly all actives have a fitted effect of over 60% in size
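Complex of BAZ2B and biotin-H3K14Ac (50 nM apiece) forms over 30 min at RT, then faces library compounds up to 110 uM for another 30 min; AlphaScreen beads added, 20 min dark incubation, luminescence read.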
G9a inh: qHTS Assay for Inhibitors of Histone Lysine Methyltransferase G9a. G9a H3K9 monomethylation, AlphaScreen, 2 h. Potency, µM (doses to about 102 µM), inactives show at the top dose activity, negative = inhibition, most hits filed as inhibitors. actives 8.8% (n = 350,000). Histone-lysine N-methyltransferase EHMT2 (Homo sapiens), Q96KQ7; note: % is set by controls: 0 for no effect and ±100 for the full control effect; nearly all actives have a fitted effect of over 75% in size
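G9a (20 nM) preincubated 15 min RT with compounds, then 500 nM biotinylated H3K9 peptide and 20 uM SAM added; 2 h RT reaction. Monomethyl-H3K9 product detected by AlphaScreen with anti-H3K9me1 antibody, streptavidin donor and anti-rabbit IgG acceptor beads.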
JMJD2A Tudor inh: qHTS Assay for Inhibitors of JMJD2A-Tudor Domain; Lysine-specific demethylase 4A (Homo sapiens), O75164; AlphaScreen JMJD2A-Tudor / H3K4me3 peptide binding; Potency, µM (highest dose often 114 µM), inactives show at the top dose activity change, negative = inhibition, most hits filed as inhibitors; actives 4.4% (n = 390,000); AID 504339, 2011; note: % is set by controls: 0 for no effect and ±100 for the full control effect; nearly all actives have a fitted effect of over 50% in size
Target sequence (O75164 whole entry, looked up, the tested form may be a part): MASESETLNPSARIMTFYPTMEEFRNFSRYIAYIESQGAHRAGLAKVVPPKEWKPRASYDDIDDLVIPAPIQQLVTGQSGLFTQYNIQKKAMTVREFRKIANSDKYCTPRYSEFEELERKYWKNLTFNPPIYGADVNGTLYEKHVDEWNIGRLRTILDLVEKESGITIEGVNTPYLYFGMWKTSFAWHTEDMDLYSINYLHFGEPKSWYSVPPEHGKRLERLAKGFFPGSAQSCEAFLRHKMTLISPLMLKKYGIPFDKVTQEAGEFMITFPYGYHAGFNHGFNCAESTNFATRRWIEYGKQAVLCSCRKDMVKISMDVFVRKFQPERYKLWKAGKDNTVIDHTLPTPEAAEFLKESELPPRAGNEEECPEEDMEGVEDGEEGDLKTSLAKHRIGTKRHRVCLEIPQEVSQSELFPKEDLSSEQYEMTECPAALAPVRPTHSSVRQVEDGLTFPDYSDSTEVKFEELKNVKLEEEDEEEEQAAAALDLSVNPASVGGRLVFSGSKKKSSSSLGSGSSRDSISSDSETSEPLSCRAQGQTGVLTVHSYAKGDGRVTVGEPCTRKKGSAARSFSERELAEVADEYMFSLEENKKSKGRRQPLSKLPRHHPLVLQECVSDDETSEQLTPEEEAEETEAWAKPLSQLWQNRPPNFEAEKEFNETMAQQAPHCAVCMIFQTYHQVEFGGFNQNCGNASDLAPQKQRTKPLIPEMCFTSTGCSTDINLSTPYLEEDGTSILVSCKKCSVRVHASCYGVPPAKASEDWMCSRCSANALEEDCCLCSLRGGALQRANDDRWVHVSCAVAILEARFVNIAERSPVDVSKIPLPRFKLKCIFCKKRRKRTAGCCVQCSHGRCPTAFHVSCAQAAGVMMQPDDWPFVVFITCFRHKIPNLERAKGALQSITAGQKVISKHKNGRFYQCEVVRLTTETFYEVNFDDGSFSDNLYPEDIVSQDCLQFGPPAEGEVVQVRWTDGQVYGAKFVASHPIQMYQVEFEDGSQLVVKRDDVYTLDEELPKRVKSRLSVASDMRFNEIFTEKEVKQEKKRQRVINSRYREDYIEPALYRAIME
HP1b binding inh: HTS for Inhibitors of HP1-beta Chromodomain Interactions with Methylated Histone Tails; actives 0.56% (n = 390,000); AlphaScreen HP1-beta / biotin-H3K9me3 peptide binding; Chromobox protein homolog 1 (Homo sapiens), P83916; Potency, µM (highest dose often 114 µM), without a hit: at the highest dose activity change, negative = inhibition, actives largely listed as inhibitors; AID 540317, 2011; note: nearly all actives have a fitted effect of over 70% in size
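HP1-beta protein (50 nM final) preincubated 30 min at room temperature with biotinylated H3(1-18)K9me3 peptide (50 nM) in PBS pH 7.4, 0.01% Tween-20, then compound added for 30 min. AlphaScreen streptavidin donor/nickel chelate acceptor beads (10 ug/mL final), 30 min dark, luminescence read.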
* hit, by the source's call; ? = inconclusive; nt = no result given; [ ] = another dose, or the depositor's remark. Calls come from the whole dose curve; as a rule, active = well fitted curve in the direction sought with a large enough effect; inconclusive = small, poorly fitted or top-dose-only effect, or another doubt; inactive = no such curve, though single readings can be large; an effect the other way counts as inactive or inconclusive. Potency is the fitted concentration of half-maximal effect.

SMILES	Sfp inh	ALOX12 inh	BAZ2B inh	G9a inh	JMJD2A Tudor inh	HP1b binding inh
COCCNC(=O)c1nc(-c2ccc(F)cc2)c2cnccn12	nt	13.0%[176 µM]	nt	nt	nt	nt
CCOc1ccc(-c2ccc(SCC(=O)Nc3nnc(CC)s3)nn2)cc1	3.0%	-3.7%	-2.1%	28.2µM*	-17.9%	9.5%
COc1cc(SC)ccc1C(=O)N1CCN(c2ccccc2OC)CC1	19.7%	-11.5%	?	?	-23.1%	12.4%
O=C(c1cccc(Cl)c1)N1CCN(Cc2ccncc2)CC1	-3.2%	?	50.1µM*	35.5µM*	?	?
COc1ccc(-c2nc(C3CC(=O)N(c4ccc(OC)c(OC)c4)C3)no2)cc1OC (stereo unspecified)	nt	47.6%	nt	nt	nt	nt
CN(C)c1ccc(N=Nc2ccccc2C(=O)OCC(=O)Nc2ccccc2C(F)(F)F)cc1	-4.2%	-0.6%	10µM*	10µM*	7.08µM*	?
COc1ccc(OC)c(NC(=S)N2CCN(c3ccccn3)CC2)c1	-8.9%	-10.9%	-10.4%	nt	-20.8%	18.1%
CCn1nnc(C(=O)O)c1C(=O)O	0.6%	-12.7%	?	?	20µM*	-0.3%
CCNC(=S)N(CCc1c(C)[nH]c2ccc(Cl)cc12)Cc1cccnc1	-2.0%	0.0%	?	-40.6%	?	1.3%
CC(=O)N1CCC2(CC1)C(C#N)=C(N)Oc1n[nH]c(C)c12	13.4%	0.0%	11.9%	14.9%[59 µM]	-8.1%	16.2%
Cc1ccc(NC(=O)CC2CCCN(c3cnn(C)c(=O)c3)C2)cc1F (stereo unspecified)	nt	1.5%	nt	nt	nt	nt
CN1CCN(c2ccc(NC(=O)CSc3nnnn3-c3ccccc3F)cc2)CC1	0.0%	-3.2%	-21.3%[57.1 µM]	79.4µM*	-30.3%	2.5%
CC1=NN(c2ccccc2)C(=O)/C1=C/C=C/c1ccccc1	-3.3%	16.7%	7.94µM*	5.01µM*	8.91µM*	31.6µM*
CCCCC(=O)Nc1nnc(-c2ccco2)o1	-12.9%	-17.2%	79.4µM*	-15.0%	10µM*	4.1%
Cc1ccc(NC(=O)CN(C)C(=O)c2ccc(S(=O)(=O)Nc3ccc(Cl)cc3)cc2)cc1	nt	7.94µM*	nt	nt	nt	nt
Cc1c(C(=O)NN)nn(-c2ccc(Cl)cc2)c(=O)c1C#N	6.7%	-7.8%	-11.1%	44.7µM*	-24.8%	6.2%
COc1ccc2c(c1)C(n1ccc3ccccc31)C(=O)N2Cc1ccc(C(C)C)cc1 (stereo unspecified)	nt	14.1µM*	nt	nt	nt	nt
Cc1ccccc1CS(=O)Cc1c(F)cccc1Cl (stereo unspecified)	nt	2.8%	nt	nt	nt	nt
CCN(CC)S(=O)(=O)c1ccc(OCCNS(C)(=O)=O)cc1	20.1%	2.3%	9.4%	-38.2%	11.2µM*	-14.6%
CC1CCCN(C(=O)c2cc3ccc(C(C)C)cc3[nH]2)C1 (stereo unspecified)	nt	7.8%	nt	nt	nt	nt
O=C(C1CCCC1)N1CCC(c2nc(-c3ccc4nc[nH]c4c3)no2)CC1	nt	35.6%	nt	nt	nt	nt
CCN(CC)S(=O)(=O)c1ccc2c(c1)nc(SCC(=O)N1CCOCC1)n2-c1ccccc1OC	-11.9%	0.0%	?	31.6µM*	-10.8%	9.9%
N#Cc1ccccc1CSCCNC(=O)NCc1ccc(CN2CCCC2)cc1	nt	39.4%	nt	nt	nt	nt
COc1ccc(NC(=O)c2nnn(Cc3ccc(Cl)cc3)c2N)c(OC)c1	nt	-14.9%	nt	nt	nt	nt
CC(C)C(C(=O)NC(c1ccccc1)C1CCCC1)c1ccccc1 (stereo unspecified)	nt	-22.8%	nt	nt	nt	nt
